The panel holds about 83,000 compounds, 20% with a hit somewhere; the sample as a whole holds those more often.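 Assay: single dose, 48 h. Readout: percent growth (0 = no net growth; negative = cell death). Active: <10.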 The source made the active and inactive calls.
These compounds were tested on MALME-3M melanoma (assay: NCI-60 one-dose screen, 48 h (100 = growth as untreated, 0 = no growth, -100 = all killed)). Conditions: 10 µM unless noted.
`COC(=O)C1=Nc2ccc(F)cc2/C1=C\c1sc(Nc2ccc(O)cc2)nc1O` was tested, and the growth was 45.9% (inactive). In the case of `COc1ccc(OC)c(Nc2nnc(-c3ccc(Cl)cc3)o2)c1`, the growth is reported as 66.9% (inactive). In the case of `O=C(OC[C@@H]1CO1)c1cccc2c(=O)c3ccccc3[nH]c12`, the growth is reported as -89.9% (active). For `CNC(=O)c1c(NC(=O)c2ccc(C(C)(C)C)cc2)sc2c(CN(C)C)c(O)ccc12`, the growth was -88.9% (active). `C=C1C(=O)O[C@H]2[C@H]1CC/C(COC(=O)c1cc3cc(F)ccc3[nH]1)=C\CC[C@@]1(C)O[C@@H]21` was tested, and the growth was -76.4% (active). With `COc1ccc2[nH]cc(-c3nc(-c4cn(C)c5ccncc45)cs3)c2c1` the growth was 86.9% (inactive). For `Brc1ccc(-c2cnc3nonc3n2)cc1`, the growth was 53.9% (inactive). For `CC(C)CN1CC(C(=O)Nc2ccc3c(c2)-c2ccccc2C3)CC1=O` (stereo not given), the growth was 58.7% [50 µM] (inactive). `COc1cc2ncnc(Nc3ccc(F)c(Cl)c3)c2cc1OCC(=O)N1CCN(c2ccc(F)cc2)CC1` was tested, and the growth was 92.2% (inactive). For `COc1ccc(-c2cn(-c3ccc(Cl)cc3)c(SCC(=O)c3ccc([N+](=O)[O-])cc3)n2)cc1`, the growth was 87.9% (inactive). With `CCN(CC)S(=O)(=O)c1ccc(S(=O)(=O)N2CCC[C@@H](C(=O)N3CCN(C(=O)OC(C)(C)C)CC3)C2)cc1` the growth was 93.7% (inactive). `O=C(c1ccc(Cl)cc1Cl)N1c2ccccc2Sc2ccccc21` was tested, and the growth was 63.8% (inactive). With `COc1ccc(C2C3=C(COC3=O)N(CCO)c3cc4c(cc32)OCCO4)cc1OC` (stereo not given) the growth was 41.7% (inactive). `N#C/C(=C\c1ccc(-c2ccc(Cl)cc2)o1)c1ccc(Cl)cc1` was tested, and the growth was 62.9% (inactive). With `COc1ccc(C2CC(c3ccc(Nc4nc(Nc5ccc(F)cc5)nc(Nc5ccc(F)cc5)n4)cc3)=NN2C(C)=O)cc1` (stereo not given) the growth was 78.1% (inactive). With `CCN(CC)CCOc1nc2c3ccc(Cl)cc3nn2c2ccccc12` the growth was 35.8% (inactive). For `COc1cc2c(cc1O)[C@@]1(C)[C@H](c3ccccc3Br)OC(=O)N1CC2`, the growth was 83.1% (inactive). `CC(C)(C)c1cc(C=Nc2cccc(C(F)(F)F)c2)c(O)c(C(C)(C)C)c1` was tested, and the growth was 108% (inactive). `CCCCCCNc1nc(NCCCCCC)c2[nH]c(NCCCCCC)nc2n1` was tested, and the growth was 60.8% (inactive). With `COc1ccc(C2C(C#N)=C(N)Oc3c2sc2c(Br)cccc32)cc1` (stereo not given) the growth was 37% (inactive). In the case of `CC(/C=C1\SC(=S)N(CC(=O)NC(Cc2c[nH]c3ccccc23)C(=O)O)C1=O)=C\c1ccccc1` (stereo not given), the growth is reported as 107% (inactive). In the case of `CCOC(=O)c1c(NC(=O)c2ccc(OC)cc2)sc2c(CN(C)C)c(O)ccc12`, the growth is reported as -57.5% (active). With `O=C(CCCCl)NNc1nccc(Nc2ccc(S(=O)(=O)Nc3ccncc3)cc2)n1` the growth was 108% (inactive). In the case of `Nc1ncnc2c1c(-c1ccc(Oc3ccccc3)cc1)nn2CC1SSCC1O` (stereo not given), the growth is reported as -34.8% (active). For `COc1ccc(NC(=O)c2sc3nc(C)c(C(O)c4ccccc4)cc3c2N)cc1` (stereo not given), the growth was 38% (inactive). With `COc1cccc(C(=O)OCC(O)C(=O)NC23CC4CC(CC(C4)C2)C3)c1` (stereo not given) the growth was 99.1% (inactive). In the case of `O=C(CBr)CN1C(=O)c2ccccc2C1=O`, the growth is reported as 100% (inactive). `O=C(NCc1ccccc1O)c1cccc2ccccc12` was tested, and the growth was 48.7% (inactive). With `CCn1cc(C(=O)NN=C2CCCCCC2)c(=O)c2ccc(C)nc21` the growth was 97.1% (inactive). `Nc1c(C(=O)Nc2ccccn2)sc2nc3c(cc12)C(O)CCC3` (stereo not given) was tested, and the growth was 60.8% (inactive). With `COc1ccc(NC(=O)c2ccc(C(=O)Nc3ccc(OC)cc3OC)cc2)c(OC)c1` the growth was 84.5% (inactive). In the case of `O=C(Nc1ncc(Cc2ccccc2Cl)s1)c1cccs1`, the growth is reported as 69.1% (inactive). For `COc1ccc2nc3ccccc3c(NCc3ccccc3)c2c1`, the growth was 22.5% (inactive). `Fc1ccc(COc2ccc(Nc3ncnc4sc5c(c34)CCCC5)cc2)cc1` was tested, and the growth was 109% (inactive). In the case of `COc1ccc(C2=Nc3c/c(=C\c4c(O)[nH]c5cc(Cl)ccc45)ccc3=N2)cc1`, the growth is reported as 72.6% (inactive). For `N#Cc1c(N2CCOCC2)nc(=S)[nH]c1-c1ccccc1`, the growth was -3.74% (active). For `O=C1CCC(C(=O)NN(c2ccccc2)c2ccccc2)N1` (stereo not given), the growth was 104% (inactive). With `C/C(C=O)=C\c1ccc2c(c1)OCO2` the growth was 127% (inactive). In the case of `COc1cc2c(/C=C3\C(=O)Nc4ccccc43)c(C(=O)O)[nH]c2cc1C`, the growth is reported as 99.5% (inactive). For `C/C(=N\Nc1nc(C)cs1)c1cc2ccccc2o1`, the growth was 93.8% (inactive).

The compounds below were run on MDA-MB-231 breast in the same assay as above. Conditions: 10 µM unless noted.
For `COC(=O)C1=Nc2ccc(F)cc2/C1=C\c1sc(Nc2ccc(O)cc2)nc1O`, the growth was 76.7% (inactive). `COc1ccc(OC)c(Nc2nnc(-c3ccc(Cl)cc3)o2)c1` was tested, and the growth was 85.6% (inactive). `O=C(OC[C@@H]1CO1)c1cccc2c(=O)c3ccccc3[nH]c12` was tested, and the growth was -28.1% (active). For `CNC(=O)c1c(NC(=O)c2ccc(C(C)(C)C)cc2)sc2c(CN(C)C)c(O)ccc12`, the growth was -44.8% (active). In the case of `C=C1C(=O)O[C@H]2[C@H]1CC/C(COC(=O)c1cc3cc(F)ccc3[nH]1)=C\CC[C@@]1(C)O[C@@H]21`, the growth is reported as -70.1% (active). For `COc1ccc2[nH]cc(-c3nc(-c4cn(C)c5ccncc45)cs3)c2c1`, the growth was -61.7% (active). `Brc1ccc(-c2cnc3nonc3n2)cc1` was tested, and the growth was 69.1% (inactive). `CC(C)CN1CC(C(=O)Nc2ccc3c(c2)-c2ccccc2C3)CC1=O` (stereo not given) was tested, and the growth was 55.9% [50 µM] (inactive). `COc1cc2ncnc(Nc3ccc(F)c(Cl)c3)c2cc1OCC(=O)N1CCN(c2ccc(F)cc2)CC1` was tested, and the growth was 79.3% (inactive). For `COc1ccc(-c2cn(-c3ccc(Cl)cc3)c(SCC(=O)c3ccc([N+](=O)[O-])cc3)n2)cc1`, the growth was 80% (inactive). For `CCN(CC)S(=O)(=O)c1ccc(S(=O)(=O)N2CCC[C@@H](C(=O)N3CCN(C(=O)OC(C)(C)C)CC3)C2)cc1`, the growth was 77.7% (inactive). With `O=C(c1ccc(Cl)cc1Cl)N1c2ccccc2Sc2ccccc21` the growth was 68.8% (inactive). In the case of `COc1ccc(C2C3=C(COC3=O)N(CCO)c3cc4c(cc32)OCCO4)cc1OC` (stereo not given), the growth is reported as 56.8% (inactive). `N#C/C(=C\c1ccc(-c2ccc(Cl)cc2)o1)c1ccc(Cl)cc1` was tested, and the growth was 32.6% (inactive). In the case of `COc1ccc(C2CC(c3ccc(Nc4nc(Nc5ccc(F)cc5)nc(Nc5ccc(F)cc5)n4)cc3)=NN2C(C)=O)cc1` (stereo not given), the growth is reported as 122% (inactive). In the case of `CCN(CC)CCOc1nc2c3ccc(Cl)cc3nn2c2ccccc12`, the growth is reported as 21.3% (inactive). With `COc1cc2c(cc1O)[C@@]1(C)[C@H](c3ccccc3Br)OC(=O)N1CC2` the growth was 95.6% (inactive). `CC(C)(C)c1cc(C=Nc2cccc(C(F)(F)F)c2)c(O)c(C(C)(C)C)c1` was tested, and the growth was 98.3% (inactive). `CCCCCCNc1nc(NCCCCCC)c2[nH]c(NCCCCCC)nc2n1` was tested, and the growth was -2.45% (active). With `COc1ccc(C2C(C#N)=C(N)Oc3c2sc2c(Br)cccc32)cc1` (stereo not given) the growth was 40.5% (inactive). `CC(/C=C1\SC(=S)N(CC(=O)NC(Cc2c[nH]c3ccccc23)C(=O)O)C1=O)=C\c1ccccc1` (stereo not given) was tested, and the growth was 104% (inactive). `CCOC(=O)c1c(NC(=O)c2ccc(OC)cc2)sc2c(CN(C)C)c(O)ccc12` was tested, and the growth was 79.1% (inactive). In the case of `O=C(CCCCl)NNc1nccc(Nc2ccc(S(=O)(=O)Nc3ccncc3)cc2)n1`, the growth is reported as 116% (inactive). For `Nc1ncnc2c1c(-c1ccc(Oc3ccccc3)cc1)nn2CC1SSCC1O` (stereo not given), the growth was 47% (inactive). For `COc1ccc(NC(=O)c2sc3nc(C)c(C(O)c4ccccc4)cc3c2N)cc1` (stereo not given), the growth was 27.7% (inactive). `COc1cccc(C(=O)OCC(O)C(=O)NC23CC4CC(CC(C4)C2)C3)c1` (stereo not given) was tested, and the growth was 93% (inactive). With `O=C(CBr)CN1C(=O)c2ccccc2C1=O` the growth was 107% (inactive). For `O=C(NCc1ccccc1O)c1cccc2ccccc12`, the growth was 68.9% (inactive). `CCn1cc(C(=O)NN=C2CCCCCC2)c(=O)c2ccc(C)nc21` was tested, and the growth was 87.1% (inactive). In the case of `Nc1c(C(=O)Nc2ccccn2)sc2nc3c(cc12)C(O)CCC3` (stereo not given), the growth is reported as 67.1% (inactive). With `COc1ccc(NC(=O)c2ccc(C(=O)Nc3ccc(OC)cc3OC)cc2)c(OC)c1` the growth was 53.1% (inactive). For `O=C(Nc1ncc(Cc2ccccc2Cl)s1)c1cccs1`, the growth was 88.7% (inactive). For `COc1ccc2nc3ccccc3c(NCc3ccccc3)c2c1`, the growth was 27.8% (inactive). In the case of `Fc1ccc(COc2ccc(Nc3ncnc4sc5c(c34)CCCC5)cc2)cc1`, the growth is reported as 94.9% (inactive). `COc1ccc(C2=Nc3c/c(=C\c4c(O)[nH]c5cc(Cl)ccc45)ccc3=N2)cc1` was tested, and the growth was 69.2% (inactive). `N#Cc1c(N2CCOCC2)nc(=S)[nH]c1-c1ccccc1` was tested, and the growth was 73.1% (inactive). In the case of `O=C1CCC(C(=O)NN(c2ccccc2)c2ccccc2)N1` (stereo not given), the growth is reported as 110% (inactive). For `C/C(C=O)=C\c1ccc2c(c1)OCO2`, the growth was 121% (inactive). In the case of `COc1cc2c(/C=C3\C(=O)Nc4ccccc43)c(C(=O)O)[nH]c2cc1C`, the growth is reported as 87.9% (inactive). With `C/C(=N\Nc1nc(C)cs1)c1cc2ccccc2o1` the growth was 79.9% (inactive).

— PubChem BioAssay (NCI)
